Laboratory results from the supplement of paper PMC10849652.
Targets with a hit are over-represented here; the source holds about 7,900 in all. About 0.6% of all pairs of compound and target were hits.

What was measured:
Assay in all cases: log2 fold change, soluble protein after heating vs DMSO (PISA); higher = thermal stabilisation; K562 cells, 10 uM, 30 min; active = over 0.2 and 3.5 SD of the protein, either way, in both replicates (recomputed)
bafetinib = compound: Cc1ccc(NC(=O)c2ccc(CN3CC[C@H](N(C)C)C3)c(C(F)(F)F)c2)cc1Nc1nccc(-c2cncnc2)n1 [bafetinib]
Outline: (§1)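 K562 cells (2×10^6 cells/mL) were treated with 10 μM compound for 30 min, and aliquots were heated for 3 min over 48°C-58°C. Pooled aliquots were extracted in PBS with 0.5% NP-40 at 4°C, and the supernatant after 21,000xg for 90 min was measured by TMTpro 16plex LC-MS/MS with channel sums equalised. Reported thermal stability, relative to control samples and from duplicates, is a log2 fold change.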

[1] = compound: Cc1cccc(CC(=O)N2CCc3c2ccc(-c2cn(C)c4ncnc(N)c24)c3F)n1
Outline: as §1

dasatinib = compound: Cc1nc(Nc2ncc(C(=O)Nc3c(C)cccc3Cl)s2)cc(N2CCN(CCO)CC2)n1 [dasatinib]
Outline: as §1

[2] = compound: Cn1cc(-c2ccc3c(c2)CCN3C(=O)Cc2cccc(C(F)(F)F)c2)c2c(N)ncnc21
Outline: as §1

[3] = compound: Cn1cc(-c2ccc3nnc(C(F)(F)c4ccc5ncccc5c4)n3n2)cn1
Outline: as §1

tipifarnib = compound: Cn1cncc1[C@@](N)(c1ccc(Cl)cc1)c1ccc2c(c1)c(-c1cccc(Cl)c1)cc(=O)n2C [tipifarnib]
Outline: as §1

mubritinib = compound: FC(F)(F)c1ccc(/C=C/c2nc(COc3ccc(CCCCn4ccnn4)cc3)co2)cc1 [mubritinib]
Outline: as §1

[4] = compound: NC(=O)Nc1cc(-c2cccc(F)c2)sc1C(=O)N[C@H]1CCCNC1
Outline: as §1

[5] = compound: NC(=O)c1cnc(N[C@@H]2CCCC[C@@H]2N)nc1Nc1cccc(-n2nccn2)c1
Outline: as §1

[6] = compound: NC1(c2ccc(-c3nc4ccn5c(=O)[nH]nc5c4cc3-c3ccccc3)cc2)CCC1
Outline: as §1

[7] = compound: NCC(=O)Nc1ccc(-n2nc(C(F)(F)F)cc2-c2ccc3c(ccc4ccccc43)c2)cc1
Outline: as §1

entinostat = compound: Nc1ccccc1NC(=O)c1ccc(CNC(=O)OCc2cccnc2)cc1 [entinostat]
Outline: as §1

vorinostat = compound: O=C(CCCCCCC(=O)Nc1ccccc1)NO [vorinostat]
Outline: as §1

citarinostat = compound: O=C(CCCCCCNC(=O)c1cnc(N(c2ccccc2)c2ccccc2Cl)nc1)NO [citarinostat]
Outline: as §1

silmitasertib = compound: O=C(O)c1ccc2c(c1)nc(Nc1cccc(Cl)c1)c1ccncc12 [silmitasertib]
Outline: as §1

[8] = compound: O=C1NC(=O)C(c2cnc3ccccn23)=C1c1cn2c3c(cc(F)cc13)CN(C(=O)N1CCCCC1)CC2
Outline: as §1

[9] = compound: c1cc(OCCN2CCCCC2)cc(-c2n[nH]c3ccc(-c4nnc[nH]4)cc23)c1
Outline: as §1

nilotinib = compound: Cc1cn(-c2cc(NC(=O)c3ccc(C)c(Nc4nccc(-c5cccnc5)n4)c3)cc(C(F)(F)F)c2)cn1 [nilotinib]
Outline: as §1

[10] = compound: Cc1nc(Nc2n[nH]c3c2CN(C(=O)N[C@H](CN(C)C)c2ccccc2)C3(C)C)c2sccc2n1
Outline: as §1

[11] = compound: Cc1ncc(-c2ccnc(Nc3ccc(S(C)(=O)=O)cc3)n2)n1C(C)C
Outline: as §1

Measured: log2 fold change

UTP3 (UniProt Q9NQZ2)
active: bafetinib 0.689
inactive: [1] -0.048 | dasatinib 0.168 | [2] -0.208 | [3] -0.132 | tipifarnib 0.212 | mubritinib -0.228 | [4] 0.093 | [5] 0.074 | [6] 0.286 | [7] 0.087 | entinostat -0.019 | vorinostat -0.06 | citarinostat -0.107 | silmitasertib 0.095 | [8] 0.103 | [9] -0.41

WARS1 (UniProt G3V339)
inactive: [8] -0.387

XAB2 (UniProt Q9HCS7)
UniProt Q9HCS7, sequence (Q9HCS7 whole entry, looked up): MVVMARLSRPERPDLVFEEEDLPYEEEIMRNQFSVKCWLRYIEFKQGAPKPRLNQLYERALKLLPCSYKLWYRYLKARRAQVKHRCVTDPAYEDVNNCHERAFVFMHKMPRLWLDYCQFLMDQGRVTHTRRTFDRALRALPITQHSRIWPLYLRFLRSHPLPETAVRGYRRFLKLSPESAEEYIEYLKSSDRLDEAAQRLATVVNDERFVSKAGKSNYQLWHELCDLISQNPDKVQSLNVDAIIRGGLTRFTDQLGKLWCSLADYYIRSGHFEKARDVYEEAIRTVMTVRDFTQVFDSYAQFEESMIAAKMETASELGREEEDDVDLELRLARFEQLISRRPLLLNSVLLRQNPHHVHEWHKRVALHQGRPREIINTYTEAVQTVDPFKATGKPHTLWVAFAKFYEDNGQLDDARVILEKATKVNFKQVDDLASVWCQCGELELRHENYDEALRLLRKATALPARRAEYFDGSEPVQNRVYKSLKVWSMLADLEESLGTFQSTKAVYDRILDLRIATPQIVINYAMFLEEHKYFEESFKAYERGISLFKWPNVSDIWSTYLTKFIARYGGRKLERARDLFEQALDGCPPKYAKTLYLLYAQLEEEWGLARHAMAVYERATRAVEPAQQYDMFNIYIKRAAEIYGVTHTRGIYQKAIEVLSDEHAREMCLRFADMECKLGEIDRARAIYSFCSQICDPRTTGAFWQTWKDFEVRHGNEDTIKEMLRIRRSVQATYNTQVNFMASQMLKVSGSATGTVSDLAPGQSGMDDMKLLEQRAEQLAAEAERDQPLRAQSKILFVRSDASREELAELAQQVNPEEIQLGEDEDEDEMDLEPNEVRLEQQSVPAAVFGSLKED
inactive: dasatinib -0.092 | [3] 0.125 | mubritinib -0.151 | [6] 0.011 | silmitasertib 0.038 | [8] 0.298

TTC33 (UniProt Q6PID6)
UniProt Q6PID6, sequence (Q6PID6 whole entry, looked up): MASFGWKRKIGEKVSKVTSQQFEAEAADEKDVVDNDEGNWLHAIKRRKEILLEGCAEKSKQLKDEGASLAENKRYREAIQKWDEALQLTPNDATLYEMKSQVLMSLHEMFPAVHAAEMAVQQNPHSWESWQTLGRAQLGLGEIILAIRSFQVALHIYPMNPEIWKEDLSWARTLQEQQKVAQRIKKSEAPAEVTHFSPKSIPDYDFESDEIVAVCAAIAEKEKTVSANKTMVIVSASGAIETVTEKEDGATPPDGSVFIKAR
inactive: bafetinib 0.049 | [1] 0.181 | dasatinib 0.043 | [2] -0.084 | [3] -0.069 | tipifarnib -0.03 | mubritinib 0.113 | [4] -0.1 | [5] -0.158 | [6] -0.197 | [7] -0.133 | entinostat -0.123 | vorinostat -0.072 | citarinostat -0.038 | silmitasertib 0.151 | [8] -0.08 | [9] 0.003

TMEM128 (UniProt Q5BJH2)
inactive: bafetinib -0.065 | nilotinib -0.008 | [10] 0.003 | dasatinib -0.01 | [11] -0.031 | [2] 0.061 | [3] -0.021 | tipifarnib 0.066 | [4] -0.059 | [5] -0.167 | [7] -0.092 | entinostat -0.036 | citarinostat -0.131 | [8] -0.037 | [9] -0.07

TTC26
inactive: bafetinib -0.04 | [3] 0.04 | [7] 0.006

UCHL5 isoform 3 (UniProt Q9Y5K5)
UniProt Q9Y5K5, sequence (Q9Y5K5 whole entry, looked up): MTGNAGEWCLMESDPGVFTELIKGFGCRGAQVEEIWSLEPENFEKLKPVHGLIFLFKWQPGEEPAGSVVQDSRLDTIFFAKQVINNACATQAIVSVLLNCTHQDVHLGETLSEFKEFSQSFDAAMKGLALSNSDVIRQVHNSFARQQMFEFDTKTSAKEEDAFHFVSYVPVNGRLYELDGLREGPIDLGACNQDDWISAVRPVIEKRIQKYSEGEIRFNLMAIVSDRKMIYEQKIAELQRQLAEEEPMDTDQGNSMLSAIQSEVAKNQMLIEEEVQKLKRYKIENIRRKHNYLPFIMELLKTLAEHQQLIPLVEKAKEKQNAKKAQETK
inactive: bafetinib 0.151 | nilotinib -0.104 | [10] 0.076 | [11] -0.08 | [2] -0.052 | [3] -0.064 | tipifarnib -0.085 | mubritinib 0.049 | [4] 0.037 | [5] 0.156 | [6] -0.277 | [7] 0.05 | entinostat 0.098 | citarinostat 0.113 | silmitasertib -0.002 | [8] -0.054 | [9] -0.028

VPS72 isoform 2 (UniProt Q15906)
UniProt Q15906, sequence (Q15906 whole entry, looked up): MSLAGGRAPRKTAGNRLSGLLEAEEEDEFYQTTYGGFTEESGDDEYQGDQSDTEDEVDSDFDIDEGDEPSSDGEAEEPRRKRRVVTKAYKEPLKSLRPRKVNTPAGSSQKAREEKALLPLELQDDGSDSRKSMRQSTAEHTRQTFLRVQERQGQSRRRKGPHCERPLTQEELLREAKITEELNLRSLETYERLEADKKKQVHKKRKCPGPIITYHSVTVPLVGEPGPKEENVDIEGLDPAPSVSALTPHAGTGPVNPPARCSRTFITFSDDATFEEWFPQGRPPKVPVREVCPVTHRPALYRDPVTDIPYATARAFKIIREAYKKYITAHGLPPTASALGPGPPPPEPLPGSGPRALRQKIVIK
inactive: bafetinib -0.064 | nilotinib 0.086 | [10] 0.02 | dasatinib 0.044 | [11] -0.024 | [2] -0.052 | [3] 0.08 | tipifarnib 0.074 | mubritinib 0.009 | [4] 0.092 | [5] -0.226 | [6] -0.117 | [7] 0.037 | entinostat -0.032 | citarinostat 0.102 | silmitasertib 0.199 | [8] -0.157 | [9] -0.116

TRIM5 (UniProt Q9C035)
UniProt Q9C035, sequence (Q9C035 whole entry, looked up): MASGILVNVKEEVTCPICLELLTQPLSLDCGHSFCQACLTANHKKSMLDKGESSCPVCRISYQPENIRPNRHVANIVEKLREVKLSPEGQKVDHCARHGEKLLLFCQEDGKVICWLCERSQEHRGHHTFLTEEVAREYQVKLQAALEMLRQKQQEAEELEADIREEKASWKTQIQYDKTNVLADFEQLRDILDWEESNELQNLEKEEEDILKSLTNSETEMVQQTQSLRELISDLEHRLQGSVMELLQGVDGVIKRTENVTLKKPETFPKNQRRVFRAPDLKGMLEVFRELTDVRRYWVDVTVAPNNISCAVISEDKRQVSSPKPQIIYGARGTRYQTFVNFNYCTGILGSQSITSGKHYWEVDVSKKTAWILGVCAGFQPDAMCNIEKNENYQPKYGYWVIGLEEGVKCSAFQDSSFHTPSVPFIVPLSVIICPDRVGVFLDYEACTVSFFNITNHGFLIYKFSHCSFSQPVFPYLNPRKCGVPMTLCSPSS
inactive: dasatinib -0.088 | [2] 0.013 | [3] 0.133 | [4] -0.219 | [5] -0.085 | [7] -0.006 | entinostat 0.137 | [8] 0.024

UTP20 (UniProt O75691)
inactive: tipifarnib 0.089 | [8] 0.009

TRIQK (UniProt Q629K1)
inactive: bafetinib -0.059 | dasatinib 0.007 | [2] -0.007 | [3] -0.03 | mubritinib -0.002 | [4] 0.013 | [6] -0.044 | entinostat -0.083 | silmitasertib 0 | [8] -0.235

XRCC1 (UniProt P18887)
UniProt P18887, sequence (P18887 whole entry, looked up): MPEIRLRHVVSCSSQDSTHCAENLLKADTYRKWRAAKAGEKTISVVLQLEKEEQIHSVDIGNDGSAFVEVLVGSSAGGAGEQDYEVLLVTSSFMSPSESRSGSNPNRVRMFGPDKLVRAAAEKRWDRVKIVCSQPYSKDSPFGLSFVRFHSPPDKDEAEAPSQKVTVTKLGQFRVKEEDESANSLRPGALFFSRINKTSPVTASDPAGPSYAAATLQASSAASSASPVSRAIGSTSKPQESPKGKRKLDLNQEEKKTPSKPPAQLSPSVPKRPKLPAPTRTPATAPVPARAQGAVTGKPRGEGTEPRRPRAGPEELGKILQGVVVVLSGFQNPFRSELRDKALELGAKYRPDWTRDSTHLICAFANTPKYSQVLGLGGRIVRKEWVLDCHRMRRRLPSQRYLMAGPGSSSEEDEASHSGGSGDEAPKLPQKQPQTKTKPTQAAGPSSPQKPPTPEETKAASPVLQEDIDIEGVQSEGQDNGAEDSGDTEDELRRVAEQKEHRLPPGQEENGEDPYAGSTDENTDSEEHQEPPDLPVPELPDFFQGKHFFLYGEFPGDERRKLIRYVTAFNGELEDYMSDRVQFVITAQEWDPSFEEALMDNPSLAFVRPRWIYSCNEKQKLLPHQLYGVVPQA
inactive: [1] 0.019 | dasatinib 0 | [2] 0.123 | [3] 0.063 | [4] -0.011 | [5] -0.183 | entinostat 0.064 | vorinostat 0.228 | [8] -0.211

USP48 (UniProt Q86UV5)
UniProt Q86UV5, sequence (Q86UV5 whole entry, looked up): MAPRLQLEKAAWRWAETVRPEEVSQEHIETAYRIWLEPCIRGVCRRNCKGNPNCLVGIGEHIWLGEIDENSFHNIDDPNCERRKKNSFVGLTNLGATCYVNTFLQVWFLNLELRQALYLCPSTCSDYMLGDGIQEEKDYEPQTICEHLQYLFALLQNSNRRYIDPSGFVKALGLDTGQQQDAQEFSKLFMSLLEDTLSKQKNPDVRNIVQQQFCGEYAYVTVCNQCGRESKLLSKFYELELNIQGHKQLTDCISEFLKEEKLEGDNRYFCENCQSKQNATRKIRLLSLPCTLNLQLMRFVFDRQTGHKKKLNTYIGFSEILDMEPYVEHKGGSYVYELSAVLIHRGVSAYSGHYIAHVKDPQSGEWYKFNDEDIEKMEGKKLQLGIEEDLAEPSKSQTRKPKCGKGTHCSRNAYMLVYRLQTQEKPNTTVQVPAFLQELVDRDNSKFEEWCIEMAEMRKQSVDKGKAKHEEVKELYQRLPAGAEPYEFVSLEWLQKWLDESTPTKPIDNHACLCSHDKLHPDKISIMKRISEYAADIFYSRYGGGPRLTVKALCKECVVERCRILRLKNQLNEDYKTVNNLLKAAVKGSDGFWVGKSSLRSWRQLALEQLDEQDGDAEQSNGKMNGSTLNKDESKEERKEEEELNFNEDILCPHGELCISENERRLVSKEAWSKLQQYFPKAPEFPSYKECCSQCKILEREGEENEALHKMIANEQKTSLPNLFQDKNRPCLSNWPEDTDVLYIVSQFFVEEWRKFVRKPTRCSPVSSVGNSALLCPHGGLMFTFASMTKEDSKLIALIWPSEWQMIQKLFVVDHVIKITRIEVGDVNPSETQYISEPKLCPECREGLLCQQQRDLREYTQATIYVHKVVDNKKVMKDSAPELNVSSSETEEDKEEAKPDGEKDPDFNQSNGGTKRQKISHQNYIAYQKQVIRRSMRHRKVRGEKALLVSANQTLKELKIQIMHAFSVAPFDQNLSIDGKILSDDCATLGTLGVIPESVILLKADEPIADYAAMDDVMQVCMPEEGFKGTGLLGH
inactive: bafetinib 0.045 | nilotinib -0.294 | [10] -0.495 | [11] -0.016 | mubritinib 0.117 | [4] -0.077 | [6] -0.242 | entinostat 0.164 | citarinostat -0.024 | silmitasertib 0.185 | [9] 0.076

VDAC1 (UniProt C9JI87)
inactive: bafetinib -0.152 | nilotinib -0.009 | [10] -0.048 | dasatinib 0.277 | [11] -0.106 | [2] -0.16 | [3] 0.22 | tipifarnib 0.242 | mubritinib 0.133 | [4] -0.145 | [5] -0.166 | [6] -0.065 | entinostat -0.158 | citarinostat -0.153 | silmitasertib 0.024 | [8] -0.09 | [9] 0.044

TUBA4A (UniProt C9JJQ8)
inactive: bafetinib 0.116 | dasatinib -0.082 | [2] 0.012 | tipifarnib 0.047 | [4] -0.035 | [7] 0.053 | entinostat 0.093 | citarinostat 0.039 | [9] 0.206

TMEM104 (UniProt Q8NE00)
UniProt Q8NE00, sequence (Q8NE00 whole entry, looked up): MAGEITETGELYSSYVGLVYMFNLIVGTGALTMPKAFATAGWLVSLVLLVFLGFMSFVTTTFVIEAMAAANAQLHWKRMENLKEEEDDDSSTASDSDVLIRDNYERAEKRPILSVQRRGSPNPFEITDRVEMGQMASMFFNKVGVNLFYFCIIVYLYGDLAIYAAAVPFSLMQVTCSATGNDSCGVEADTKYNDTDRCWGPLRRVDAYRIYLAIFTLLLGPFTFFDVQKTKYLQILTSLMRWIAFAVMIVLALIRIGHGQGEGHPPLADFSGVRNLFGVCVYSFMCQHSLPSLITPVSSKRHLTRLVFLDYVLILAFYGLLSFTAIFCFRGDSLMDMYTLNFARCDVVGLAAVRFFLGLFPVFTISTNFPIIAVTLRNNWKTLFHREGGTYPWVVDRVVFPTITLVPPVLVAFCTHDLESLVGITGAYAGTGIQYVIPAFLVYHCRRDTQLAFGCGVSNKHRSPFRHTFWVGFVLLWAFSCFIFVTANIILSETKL
inactive: [1] 0.172 | nilotinib 0.019 | [10] -0.003 | dasatinib 0.009 | [11] -0.013 | [2] 0.066 | [3] 0.095 | tipifarnib 0.035 | mubritinib -0.089 | [5] 0.08 | [6] 0.232 | vorinostat 0.068 | citarinostat -0.063 | silmitasertib 0.097 | [8] 0.143 | [9] -0.051

UBE2J2 isoform 3 (UniProt Q8N2K1)
inactive: bafetinib 0.037 | [1] -0.12 | dasatinib -0.154 | [2] 0.013 | tipifarnib 0.041 | [4] -0.072 | [5] 0.028 | [7] 0.213 | entinostat -0.067 | vorinostat 0.156 | citarinostat 0.1 | [8] -0.299 | [9] -0.039

TVP23C (UniProt Q96ET8)
UniProt Q96ET8, sequence (Q96ET8 whole entry, looked up): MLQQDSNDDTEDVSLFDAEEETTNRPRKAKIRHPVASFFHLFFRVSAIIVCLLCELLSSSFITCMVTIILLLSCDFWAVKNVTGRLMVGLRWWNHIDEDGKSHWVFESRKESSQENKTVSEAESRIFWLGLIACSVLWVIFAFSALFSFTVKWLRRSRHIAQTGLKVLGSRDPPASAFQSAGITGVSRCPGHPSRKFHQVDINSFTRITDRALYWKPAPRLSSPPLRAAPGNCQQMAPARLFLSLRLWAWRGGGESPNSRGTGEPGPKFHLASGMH
inactive: [1] 0.033 | dasatinib 0.056 | [2] -0.116 | tipifarnib 0.041 | mubritinib 0.04 | [5] -0.021 | [6] -0.023 | [7] -0.003 | vorinostat 0.045 | citarinostat -0.297 | silmitasertib 0.132 | [9] 0.081

UBXN8 (UniProt O00124)
inactive: bafetinib -0.112 | [1] -0.086 | dasatinib -0.056 | [2] 0.017 | [3] -0.439 | tipifarnib 0.048 | [4] -0.139 | [5] -0.103 | [7] -0.344 | entinostat 0.046 | vorinostat -0.055 | citarinostat 0.037 | [8] -0.05 | [9] -0.143

TSC2 (UniProt P49815)
active: [9] -0.594
inactive: bafetinib -0.024 | [1] 0.109 | [2] 0.066 | [3] 0.047 | tipifarnib 0.019 | mubritinib -0.048 | [4] -0.038 | [5] -0.074 | [6] 0.214 | entinostat -0.061 | vorinostat 0.125 | citarinostat 0.273 | silmitasertib 0.107 | [8] 0.105

WARS1 (UniProt G3V3P2)
inactive: bafetinib -0.076 | [4] -0.196 | entinostat -0.074

ULBP1 (UniProt Q9BZM6)
UniProt Q9BZM6, sequence (Q9BZM6 whole entry, looked up): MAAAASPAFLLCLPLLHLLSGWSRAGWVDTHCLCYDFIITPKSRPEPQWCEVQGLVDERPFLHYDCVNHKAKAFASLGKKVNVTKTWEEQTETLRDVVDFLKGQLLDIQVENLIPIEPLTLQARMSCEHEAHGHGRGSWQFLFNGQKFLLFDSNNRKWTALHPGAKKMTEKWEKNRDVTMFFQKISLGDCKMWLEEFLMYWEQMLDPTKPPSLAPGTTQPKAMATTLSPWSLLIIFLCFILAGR
inactive: dasatinib 0.083 | [2] 0.068 | [3] -0.11 | tipifarnib -0.097 | mubritinib 0.004 | [4] -0.045 | [5] 0.026 | [6] -0.227 | [7] -0.039 | entinostat 0.099 | silmitasertib 0.013 | [8] -0.188

WARS1 (UniProt G3V277)
inactive: bafetinib -0.008 | [1] -0.116 | nilotinib -0.065 | [10] 0.039 | [11] -0.034 | mubritinib 0 | [4] 0.029 | [5] -0.52 | [6] -0.131 | [7] -0.302 | entinostat 0.025 | vorinostat -0.047 | silmitasertib 0.001
